Reference: PubChem BioAssay AID1159580 (chemical genetic matrix, 2015)
“And” between values parts separate entries of the source, which are not always exact repeats. Equal entries are not always repeated. The whole screen tested about 5,500 compounds, of which about 2,000 (36%) were called active. About 18% were inconclusive and are not listed. Rule as the data show it: active = normalized growth mostly below about 0.91 (no sharp cut-off); inconclusive = no clear call, values can overlap the other calls; inactive = mostly above about 0.92. The list shows a part of the results.

Assay: chemical genetic growth profiling, strain panel (AID 1159580);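 also: tested at 20 µM; growth read once vehicle control cultures reached saturation at 30 °C; 1 = growth at the plate median or of vehicle wells; lower values mean less growth of the strain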
Conditions: S. cerevisiae deletion strains, growth OD

Measured: normalized growth

O=c1cccc2n1C[C@H]1CNCC2C1
inactive: locus YAL021C, strain ccr4, hits give low values 1 | locus YAL026C, strain drs2, hits give low values 1.01 | locus YAL030W, strain snc1, hits give low values 1.01 | locus YBL061C, strain skt5, hits give low values 1.01 | locus YBR009C, strain hhf1, hits give low values 0.982 | locus YBR021W, strain FUR4, hits give low values 1.03 | locus YBR023C, strain chs3, hits give low values 0.999 | locus YBR171W, strain sec66, hits give low values 0.997 | locus YBR229C, strain ROT2, hits give low values 1 | locus YBR231C, strain swc5, hits give low values 1.02 | locus YBR279W, strain paf1, hits give low values 1 | locus YCL011C, strain gbp2, hits give low values 0.99 | locus YCL016C, strain dcc1, hits give low values 0.973 | locus YCL029C, strain bik1, hits give low values 0.985 | locus YCL061C, strain MRC1, hits give low values 0.987 | locus YCL069W, strain vba3, hits give low values 1 | locus YCR088W, strain abp1, hits give low values 1 | locus YDL005C, strain med2, hits give low values 1.01 | locus YDL035C, strain GPR1, hits give low values 0.988 | locus YDL040C, strain nat1, hits give low values 1.01 | locus YDL074C, strain BRE1, hits give low values 0.984 | locus YDL101C, strain DUN1, hits give low values 1.01 | locus YDL134C, strain PPH21, hits give low values 1.03 | locus YDL185W, strain tfp1, hits give low values 0.955 | locus YDL192W, strain arf1, hits give low values 0.987 | locus YDR001C, strain nth1, hits give low values 1.01 | locus YDR069C, strain doa4, hits give low values 1.01 | locus YDR101C, strain arx1, hits give low values 0.966 | locus YDR137W, strain rgp1, hits give low values 1.02 | locus YDR150W, strain NUM1, hits give low values 1 | locus YDR159W, strain sac3, hits give low values 1 | locus YDR162C, strain NBP2, hits give low values 1.01 | locus YDR195W, strain ref2 0.999 | locus YDR297W, strain sur2, hits give low values 0.999 | locus YDR318W, strain mcm21, hits give low values 0.996 | locus YDR334W, strain swr1, hits give low values 0.999 | locus YDR335W, strain msn5, hits give low values 1.01 | locus YDR388W, hits give low values 0.992 | locus YDR392W, strain spt3, hits give low values 0.899 | locus YDR502C, strain sam2, hits give low values 1 | locus YEL003W, strain gim4, hits give low values 1 | locus YEL037C, strain rad23, hits give low values 1.01 | locus YEL061C, strain CIN8 (second series), hits give low values 1.01 | locus YEL061C, strain CIN8, hits give low values 1.01 | locus YER015W, strain faa2, hits give low values 1.01 | locus YER016W, strain bim1, hits give low values 1.01 | locus YER110C, hits give low values 0.974 | locus YER111C, strain swi4, hits give low values 0.985 | locus YER155C, strain BEM2 (second series), hits give low values 0.974 | locus YER155C, strain BEM2, hits give low values 1 | locus YER167W, strain BCK2, hits give low values 1 | locus YFR010W, strain ubp6, hits give low values 1.02 | locus YGL078C, strain dbp3, hits give low values 0.982 | locus YGL086W, strain mad1, hits give low values 0.965 | locus YGL167C, strain pmr1, hits give low values 0.994 | locus YGL173C, strain kem1, hits give low values 0.998 | locus YGL227W, strain vid30, hits give low values 1.01 | locus YGL240W, strain doc1, hits give low values 1.05 | locus YGL248W, strain PDE1, hits give low values 1.03 | locus YGL253W, strain hxk2, hits give low values 1.01 | locus YGR078C, strain PAC10, hits give low values 1.03 | locus YGR135W, strain pre9, hits give low values 1.02 | locus YGR252W, strain gcn5, hits give low values 1.1 | locus YHR013C, strain ard1, hits give low values 0.98 | locus YHR027C, strain rpn1, hits give low values 1.01 | locus YHR030C, strain SLT2, hits give low values 0.997 and 1.01 | locus YHR079C, strain IRE1 (second series), hits give low values 0.966 | locus YHR079C, strain IRE1, hits give low values 1.04 | locus YHR094C, strain hxt1, hits give low values 0.995 | locus YHR129C, strain ARP1, hits give low values 1 | locus YHR142W, strain chs7, hits give low values 0.991 | locus YHR200W, strain rpn10, hits give low values 0.979 | locus YIL066C, strain RNR3, hits give low values 1.02 | locus YIL073C, strain SPO22, hits give low values 0.947 | locus YIL125W, strain kgd1, hits give low values 0.987 | locus YIR030C, strain dcg1, hits give low values 0.992 | locus YJL092W, strain hpr5, hits give low values 1 | locus YJL095W, strain BCK1 (second series), hits give low values 1 | locus YJL095W, strain BCK1, hits give low values 1.07 and 1.01 | locus YJL115W, strain asf1, hits give low values 0.998 | locus YJL129C, strain trk1, hits give low values 1 | locus YJL134W, strain LCB3, hits give low values 0.999 | locus YJL154C, strain vps35, hits give low values 0.997 | locus YJL164C, strain tpk1, hits give low values 1 | locus YJL166W, strain qcr8, hits give low values 0.98 | locus YJL168C, strain set2, hits give low values 0.984 | locus YJL187C, strain SWE1 (second series), hits give low values 1.01 | locus YJL187C, strain SWE1, hits give low values 1.01
